# Data reported in PubChem BioAssay AID624111 (Johns Hopkins Ion Channel Center, 2012).
# Among all 4,000 compounds or so, about 60 (2%) were called active.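 How the source made its calls: active means duplicate-averaged calcium fluorescence ratio at least three times the standard deviation of buffer wells, a nonspecific response in parental cells; inactive means the rest.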 Only a selection was taken, and actives are over-represented in it overall.
# Test: calcium flux effects in cells lacking MrgX1 – parental HEK293 cells, Fluo-4 calcium flux, counter-screen for MrgX1 antagonist project, confirmation (AID 624111)
# Details: parental HEK293, Fluo-4 calcium fluorescence, FDSS; at 10 µM
row,Structure (SMILES),fluorescence ratio F(max-min)/F0
1,Cc1ccc(C(=O)COC(=O)CCN2C(=O)C3C4CC(C(Br)C4Br)C3C2=O)cc1 (stereo not drawn),inactive
2,COc1ccc(Cc2nc(-c3ccccn3)no2)cc1OC,inactive
3,CCOCc1nnc(NC(=O)CCC2CCCCC2)s1,inactive
4,N#CC1=C(N)Oc2c(sc3ccccc23)C1c1ccco1 (stereo not drawn),0.504 (active)
5,CCCCC(=O)Nc1ccc2c(c1)C(=O)NC2=O,inactive
6,Cc1nonc1C1CCCN1Cc1nc(-c2ccc(F)cc2F)oc1C (stereo not drawn),inactive
7,O=C(Cc1nc2ccccc2[nH]c1=O)c1ccc(Cl)cc1,inactive
8,COc1ccc(OC)c(Nc2nc3ccccc3n3cnnc23)c1,inactive
9,Cc1cc2oc3ccc(NCCC4CCCN4C)cc3c(=O)c2cc1C (stereo not drawn),inactive
10,Cc1cc(Nc2cc(N3CCN(C)CC3)nc(Sc3ccc(NC(=O)C4CC4)cc3)n2)n[nH]1,inactive
11,CCc1cc2c(SCC(=O)Nc3ncc(Cl)c(C)c3Cl)ncnc2s1,inactive
12,CC(Oc1ccc(F)cc1)C(=O)Nc1ccccc1C(=O)NC1CC1 (stereo not drawn),inactive
13,CCOC(=O)c1c(C)[nH]c(=S)c(C#N)c1-c1ccccc1,inactive
14,O=C1C(=O)N(CC2COc3ccccc3O2)c2ccccc21 (stereo not drawn),inactive
15,CCCc1nc2c(c(=O)c3ccccc3n2C)c(=O)n1C1CCCCCC1,inactive
16,CCN(C(=O)CSc1nnc2ccccn12)C1CCS(=O)(=O)C1 (stereo not drawn),inactive
17,CN1/C(=C\C=C2\N=C(c3ccc(F)cc3)OC2=O)C(C)(C)c2ccccc21,inactive
18,O=C1CCCN1CCCNC(=S)Nc1ccc(F)c(Cl)c1,inactive
19,Cc1c(C(=O)N2CCCc3ccccc32)sc2nc(-c3ccccc3)cn12,inactive
20,FC(F)(F)c1cc(-c2cccs2)nc(NCc2ccco2)n1,inactive
21,COCc1nnc(NC(=O)c2ccc3c(c2)OCO3)s1,inactive
22,COC(=O)c1c(NC(=O)CN(c2ccc(C)c(C)c2)S(C)(=O)=O)sc2c1CCCC2,inactive
23,O=C(NC1CCCCC1)C1c2ccccc2C(=O)N1Cc1ccco1 (stereo not drawn),inactive

row,Structure (SMILES),fluorescence ratio F(max-min)/F0
1,COc1ccc(-c2cc(C(F)(F)F)nc(S(C)(=O)=O)n2)cc1OC,inactive
2,COCCNC(=O)C1CCN(S(=O)(=O)c2ccc3c(c2)OCCO3)CC1,inactive
3,CN1C(CC(=O)Nc2ccc(Br)cc2)c2ccccc2CC1(C)C (stereo not drawn),inactive
4,CC1CCN(S(=O)(=O)c2nnc(NC(=O)COc3ccccc3F)s2)CC1,inactive
5,CN(c1cccc(NC(=O)Nc2ccc(Cl)cc2)c1)S(C)(=O)=O,inactive
6,O=C(CSc1ncccn1)NC(=O)NCc1ccccc1,inactive
7,O=C(Nc1ccccc1Cl)N1CCN(c2ccc3nncn3n2)CC1,inactive
8,COC(=O)c1ccc(C2C3=C(Nc4nnnn42)c2ccccc2OC3)cc1 (stereo not drawn),inactive
9,CCOc1ccc(C(=O)NC2CCN(S(=O)(=O)CC)CC2)cc1,inactive
10,Cc1cccc(-n2c(Cc3cc(=O)[nH]c(=O)[nH]3)nnc2SC(C)C)c1,inactive
11,COc1cccc(CNC(=O)C2CCN(S(=O)(=O)c3cccc4cccnc34)CC2)c1,inactive
12,Fc1cccc(Cl)c1COc1ccc(-c2nnco2)cc1,inactive
13,O=C(C1CCN(S(=O)(=O)c2cnc[nH]2)CC1)N1CCN(Cc2ccc3c(c2)OCO3)CC1,inactive
14,OCc1ccc(OCCCOc2cccc3cccnc23)cc1,inactive
15,Cc1nc(C)c(-c2csc(NCCc3ccccc3)n2)s1,inactive
16,O=C(Cn1c(-c2cncs2)nc2ccccc21)NC1CCCC1,inactive
17,O=C(Nc1nc2c(F)cc(F)cc2s1)C1COc2ccccc2O1 (stereo not drawn),inactive
18,COCCCNC(=O)C1CCN(c2ccc(N3CCOCC3)nn2)CC1,inactive
19,Cc1nn(-c2ccccc2)c(C)c1NC(=O)COc1ccc(Cl)cc1Cl,inactive
20,Cc1cc(Br)ccc1NC(=O)c1cnc(N2CCN(c3ccccn3)CC2)c2ccccc12,inactive
21,CCC(C)c1ccccc1N1CC(C(=O)N2CCN(S(=O)(=O)c3ccc(F)cc3)CC2)CC1=O (stereo not drawn),inactive
22,Cc1ccc2nc(Nc3ccccc3)cc(C)c2c1,inactive
23,CC(C)(C)n1c(=O)[nH]c2c(c1=O)CCC2,inactive

row,Structure (SMILES),fluorescence ratio F(max-min)/F0
1,COc1ccc(S(=O)(=O)N2CCOCC2)c(C)c1C,inactive
2,O=S(=O)(c1ccc2ccccc2c1)N1CCN(S(=O)(=O)N2CCOCC2)CC1,inactive
3,CC(=O)Nc1ccc(OC(=O)COc2ccc(Br)cc2)cc1,inactive
4,COc1ccc(Nc2nnc(C)c3ccccc23)cc1,inactive
5,COc1ccc(C(=O)CSc2n[nH]c(N)n2)cc1,inactive
6,Cc1cc2ncn(CCCCOc3ccccc3)c2cc1C,inactive
7,O=C(COC(=O)c1ccc(NS(=O)(=O)c2cccs2)cc1O)Nc1ccc(F)cc1,inactive
8,Cc1occc1C(=O)Nc1nnc(-c2ccncc2)s1,inactive
9,Cc1nc(N2CCN(c3ccccn3)CC2)c2c(C)c(C(=O)Nc3ccc(F)c(Cl)c3)sc2n1,inactive
10,Cc1ccc2nc(-c3ccc(NC(=O)c4cccnc4)cc3)oc2c1,inactive
11,CCOC(=O)c1c(NC(=O)CNC2CCCc3ccccc32)sc(C(N)=O)c1C (stereo not drawn),inactive
12,CCNC(=O)c1c(O)c2cccc3c2n(c1=O)CC3,inactive
13,CCc1cc(=O)oc2cc(C)cc(OCC(=O)N3CCC[C@@H]3C(=O)O)c12,inactive
14,CCOC(=O)c1c(NC(=O)CSc2cn(CC)c3ccccc23)sc2c1CCC2,inactive
15,CC(C)CC(=O)NC(=S)NNC(=O)c1cccc([N+](=O)[O-])c1,inactive
16,Clc1ccc(-c2nc3ccccn3c2CN2CCSCC2)cc1,inactive
17,COc1ccc(S(=O)(=O)N2CCN(C(=O)NC3CCCCC3)CC2)cc1,inactive
18,Cc1ccc2cc(/C=N/Nc3ccc(C(=O)O)cc3)c(Cl)nc2c1,inactive
19,Cc1ccc(S(=O)(=O)N(C)c2nc3ccccc3n3c(C(C)C)nnc23)cc1,inactive
20,Clc1ccc(C=NC23CN4CN(CN(C4)C2)C3)cc1,inactive
21,Cc1ccc2c(c1)c1ncnc(N3CCc4ccccc4C3)c1n2C,inactive
22,COc1cc(CCC(=O)Nc2ccncc2Cl)cc(OC)c1OC,inactive
23,CCOC1CCCCC1NS(=O)(=O)c1ccc(Cl)cc1 (stereo not drawn),inactive

row,Structure (SMILES),fluorescence ratio F(max-min)/F0
1,S=C(NCc1ccc(Cl)cc1)NC12CC3CC(CC(C3)C1)C2,inactive
2,CCOc1ccc(C2=CC(c3ccccc3)n3ncnc3N2)cc1 (stereo not drawn),inactive
3,C(=N\n1cnnc1)/c1cccnc1,inactive
4,COc1ccc([N+](=O)[O-])cc1NC(=O)COC(=O)/C=C/c1ccco1,inactive
5,CCOC(=O)CNC(=O)CSc1nc2cccnc2n1CC,inactive
6,O=C(Nc1cccc(Cl)c1)c1cncn1-c1ccc(F)cc1,inactive
7,Cc1onc(-c2ccccc2)c1C(=O)NNC(=S)NC(=O)c1ccc(F)cc1,inactive
8,CCCc1cc(=S)n2c([nH]c3ccccc32)c1C#N,inactive
9,CC(C)NC(=S)Nc1cccc2cnccc12,inactive
10,O=C1C(Cc2ccc(O)cc2)NC(=S)N1Cc1ccccc1 (stereo not drawn),inactive
11,CCOc1cc(-c2conc2N)cc(OCC)c1OCC,inactive
12,COC(=O)c1ccc(COC(=O)C2CCN(S(=O)(=O)c3c(Cl)cccc3Cl)CC2)o1,inactive
13,COc1cc2c(cc1O)C(SC)=NC(C)(C)C2,inactive
14,COc1ccc(Nc2nc(-c3cccnc3)nc3ccccc23)cn1,inactive
15,O=C(O)CSC(NC(=O)c1cccnc1)(C(F)(F)F)C(F)(F)F,inactive
16,C=CCNC(=O)c1csc(-c2ccccc2)n1,inactive
17,CC(C)CNc1ncnc2c1cnn2Cc1ccc(Cl)cc1,inactive
18,Cc1ccnc(-n2sc3ccccc3c2=O)n1,inactive
19,OCCn1c(-c2ccccc2)csc1=Nc1ccccc1,inactive
20,Cc1nc2ccccc2cc1OCc1ccc(F)cc1,inactive
21,COc1ccc(C(=O)NC(=S)NNC(=O)CCc2ccccc2)cc1,inactive
22,CCOC(=O)C1=C(O)CSC1=Nc1cccc(Cl)c1,inactive
23,COc1ccc(OC)c(C(=O)c2ccc(Cl)cc2)c1,inactive

row,Structure (SMILES),fluorescence ratio F(max-min)/F0
1,O=c1c2cc(Br)ccc2nc(-c2cccc(Cl)c2)n1O,inactive
2,O=C(Nc1ccc(Br)cc1F)C1CC(=O)N(C2CCCCC2)C1 (stereo not drawn),inactive
3,CC(=O)N(C1=C(Cl)C(=O)c2ccccc2C1=O)c1ccc(C(=O)O)cc1,inactive
4,O=c1cc(CSc2ccccn2)nc(N2CCN(c3ccccc3)CC2)[nH]1,inactive
5,CCc1ccc(N(CC(=O)Nc2sc3c(c2C(=O)OC)CCCC3)S(C)(=O)=O)cc1,inactive
6,Cc1nn(-c2ccccc2)c2c1C(c1ccc(F)cc1)C(C#N)=C(N)O2 (stereo not drawn),inactive
7,COc1cc(C)c(C)cc1S(=O)(=O)N1CCCc2ccccc21,inactive
8,COc1cccc(-c2cnc(OC(C)(C)C)nc2OC(C)(C)C)c1,inactive
9,O=C1CCCc2c1nc(-c1cccc(Cl)c1)n2O,inactive
10,O=C(Oc1ccc(C(=S)N2CCOCC2)cc1)c1ccc(F)cc1,inactive
11,O=C(COc1ccc(Cl)cc1)NC(=S)Nc1ccccc1N1CCOCC1,inactive
12,COc1ccc(-n2c(SCC(=O)NCc3ccco3)nnc2-c2c[nH]c3ccccc23)cc1,inactive
13,CCOC(=O)C1=C(O)/C(=C/c2cc(C)n(-c3ccccc3)c2C)N=C1C,inactive
14,CCC(C)Sc1nc(C)nc2c1c(=O)n(C)c(=O)n2C (stereo not drawn),inactive
15,O=C(CN1CCN(c2ccccn2)CC1)NC1CCCCC1,inactive
16,Cc1cccc(Cn2cnc3c(N)c(C)c(C)cc32)c1,inactive
17,CCOc1ccc2nc(/N=C/c3nc(-c4ccccc4)oc3O)sc2c1,0.438 (active)
18,O=C(c1ccc(O)cc1)c1ccc(C(=O)O)c(C(=O)O)c1,inactive
19,Cc1ccc(CS(=O)(=O)c2ncc(Cl)c(C(=O)Nc3nnc(C)s3)n2)cc1,inactive
20,Cc1nccn1CCC1CCCCN1C(=O)CCc1nnc(-c2ccsc2)o1 (stereo not drawn),inactive
21,CCOC(=O)c1cn(Cc2cccc(C)c2)nn1,inactive
